Data from PubChem BioAssay AID1159580 (chemical genetic matrix, 2015).
Among all 5,500 compounds or so, about 2,000 (36%) were called active. Roughly 18% stayed inconclusive and do not appear here. Rule as the data show it: active = normalized growth mostly below about 0.91 (no sharp cut-off); inconclusive = no clear call, values can overlap the other calls; inactive = mostly above about 0.92. Some of the results follow.

Test: chemical genetic growth profiling, strain panel (AID 1159580);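 also: tested at 20 µM; growth read once vehicle control cultures reached saturation at 30 °C; 1 = growth at the plate median or of vehicle wells; lower values mean less growth of the strain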
Settings: growth OD

Measured: normalized growth

Cc1ccccc1OCC(O)CO (stereo not given)
inactive: S. cerevisiae deletion strains, locus YJR066W, strain TOR1, active compounds read low 0.913 | S. cerevisiae deletion strains, locus YJR075W, strain HOC1, active compounds read low 1.04 | S. cerevisiae deletion strains, locus YKL009W, strain mrt4, active compounds read low 0.987 | S. cerevisiae deletion strains, locus YKL068W, active compounds read low 0.996 | S. cerevisiae deletion strains, locus YKL085W, strain MDH1 (second series), active compounds read low 1.04 | S. cerevisiae deletion strains, locus YKL085W, strain MDH1, active compounds read low 1.04 | S. cerevisiae deletion strains, locus YKL160W, strain elf1, active compounds read low 0.986 | S. cerevisiae deletion strains, locus YKL190W, strain CNB1, active compounds read low 1.01 | S. cerevisiae deletion strains, locus YKR001C, strain vps1, active compounds read low 0.991 | S. cerevisiae deletion strains, locus YKR026C, strain gcn3, active compounds read low 0.928 | S. cerevisiae deletion strains, locus YKR091W, strain srl3, active compounds read low 0.984 | S. cerevisiae deletion strains, locus YLL001W, strain dnm1, active compounds read low 0.985 | S. cerevisiae deletion strains, locus YLL026W, active compounds read low 0.983 | S. cerevisiae deletion strains, locus YLL041C, strain sdh2, active compounds read low 0.985 | S. cerevisiae deletion strains, locus YLR027C, strain aat2, active compounds read low 0.957 | S. cerevisiae deletion strains, locus YLR039C, strain RIC1, active compounds read low 1.02 | S. cerevisiae deletion strains, locus YLR058C, strain SHM2, active compounds read low 1.02 | S. cerevisiae deletion strains, locus YLR102C, strain apc9, active compounds read low 0.991 | S. cerevisiae deletion strains, locus YLR113W, strain HOG1, active compounds read low 0.971 | S. cerevisiae deletion strains, locus YLR221C, strain rsa3, active compounds read low 0.982 | S. cerevisiae deletion strains, locus YLR258W, strain gsy2, active compounds read low 0.98 | S. cerevisiae deletion strains, locus YLR262C, strain YPT6 (second series), active compounds read low 0.973 | S. cerevisiae deletion strains, locus YLR262C, strain YPT6, active compounds read low 1.02 | S. cerevisiae deletion strains, locus YLR268W, strain sec22, active compounds read low 0.996 | S. cerevisiae deletion strains, locus YLR320W, strain mms22, active compounds read low 0.964 | S. cerevisiae deletion strains, locus YLR330W, strain CHS5, active compounds read low 1.01 | S. cerevisiae deletion strains, locus YLR342W, strain FKS1 (second series), active compounds read low 1.04 | S. cerevisiae deletion strains, locus YLR342W, strain FKS1, active compounds read low 0.966 | S. cerevisiae deletion strains, locus YLR357W, strain rsc2, active compounds read low 0.982 | S. cerevisiae deletion strains, locus YLR370C, strain arc18, active compounds read low 0.979 | S. cerevisiae deletion strains, locus YLR371W, strain rom2, active compounds read low 0.992 | S. cerevisiae deletion strains, locus YLR384C, strain iki3, active compounds read low 0.992 | S. cerevisiae deletion strains, locus YLR418C, strain cdc73, active compounds read low 1.01 | S. cerevisiae deletion strains, locus YML016C, strain PPZ1, active compounds read low 1.02 | S. cerevisiae deletion strains, locus YML032C, strain rad52, active compounds read low 0.992 | S. cerevisiae deletion strains, locus YML120C, strain ndi1, active compounds read low 0.965 | S. cerevisiae deletion strains, locus YML124C, strain tub3, active compounds read low 0.993 | S. cerevisiae deletion strains, locus YMR058W, strain fet3, active compounds read low 0.98 | S. cerevisiae deletion strains, locus YMR078C, strain ctf18, active compounds read low 0.995 | S. cerevisiae deletion strains, locus YMR125W, strain sto1, active compounds read low 0.953 | S. cerevisiae deletion strains, locus YMR129W, active compounds read low 0.99 | S. cerevisiae deletion strains, locus YMR205C, strain PFK2, active compounds read low 0.975 | S. cerevisiae deletion strains, locus YMR223W, strain ubp8, active compounds read low 0.991 | S. cerevisiae deletion strains, locus YMR231W, strain pep5, active compounds read low 0.988 | S. cerevisiae deletion strains, locus YMR263W, strain SAP30, active compounds read low 1.03 | S. cerevisiae deletion strains, locus YMR307W, strain GAS1, active compounds read low 1.09 | S. cerevisiae deletion strains, locus YNL067W, strain RPL9B, active compounds read low 1.03 | S. cerevisiae deletion strains, locus YNL071W, strain lat1, active compounds read low 0.977 | S. cerevisiae deletion strains, locus YNL183C, strain NPR1, active compounds read low 0.919 | S. cerevisiae deletion strains, locus YNL209W, strain ssb2, active compounds read low 0.984 | S. cerevisiae deletion strains, locus YNL233W, strain BNI4, active compounds read low 1.04 | S. cerevisiae deletion strains, locus YNL248C, strain rpa49, active compounds read low 0.977 | S. cerevisiae deletion strains, locus YNL250W, strain rad50, active compounds read low 0.995 | S. cerevisiae deletion strains, locus YNL271C, strain bni1, active compounds read low 0.989 | S. cerevisiae deletion strains, locus YNL298W, strain CLA4, active compounds read low 0.993 | S. cerevisiae deletion strains, locus YNL307C, strain MCK1, active compounds read low 0.994 | S. cerevisiae deletion strains, locus YNL322C, strain KRE1 (second series), active compounds read low 0.979 | S. cerevisiae deletion strains, locus YNL322C, strain KRE1, active compounds read low 1.01 | S. cerevisiae deletion strains, locus YNR049C, strain mso1, active compounds read low 0.955 | S. cerevisiae deletion strains, locus YNR052C, strain pop2, active compounds read low 0.991 | S. cerevisiae deletion strains, locus YOL006C, strain TOP1, active compounds read low 1.11 | S. cerevisiae deletion strains, locus YOL012C, strain htz1 0.987 | S. cerevisiae deletion strains, locus YOL147C, strain pex11, active compounds read low 0.992 | S. cerevisiae deletion strains, locus YOR001W, strain rrp6, active compounds read low 0.963 | S. cerevisiae deletion strains, locus YOR061W, strain CKA2, active compounds read low 1.02 | S. cerevisiae deletion strains, locus YOR069W, strain VPS5, active compounds read low 1.01 | S. cerevisiae deletion strains, locus YOR070C, strain gyp1, active compounds read low 0.969 | S. cerevisiae deletion strains, locus YOR080W, strain dia2, active compounds read low 0.968 | S. cerevisiae deletion strains, locus YOR083W, strain WHI5, active compounds read low 0.967 | S. cerevisiae deletion strains, locus YOR106W, strain vam3, active compounds read low 0.96 | S. cerevisiae deletion strains, locus YOR136W, strain idh2, active compounds read low 0.998 | S. cerevisiae deletion strains, locus YOR144C, strain elg1, active compounds read low 0.99 | S. cerevisiae deletion strains, locus YOR184W, strain ser1, active compounds read low 1.01 | S. cerevisiae deletion strains, locus YOR231W, strain MKK1, active compounds read low 0.974 | S. cerevisiae deletion strains, locus YOR265W, strain rbl2, active compounds read low 0.968 | S. cerevisiae deletion strains, locus YOR270C, strain vph1, active compounds read low 0.911 | S. cerevisiae deletion strains, locus YOR290C, strain snf2, active compounds read low 0.969 | S. cerevisiae deletion strains, locus YOR316C, strain cot1, active compounds read low 0.992 | S. cerevisiae deletion strains, locus YPL051W, strain arl3, active compounds read low 0.981 | S. cerevisiae deletion strains, locus YPL055C, strain LGE1, active compounds read low 1.07 | S. cerevisiae deletion strains, locus YPL078C, strain atp4, active compounds read low 0.971 | S. cerevisiae deletion strains, locus YPL106C, strain sse1, active compounds read low 0.958 | S. cerevisiae deletion strains, locus YPL240C, strain hsp82, active compounds read low 0.992 | S. cerevisiae deletion strains, locus YPL256C, strain CLN2, active compounds read low 0.974 | S. cerevisiae deletion strains, locus YPR119W, strain clb2, active compounds read low 0.997 | S. cerevisiae deletion strains, locus YPR141C, strain kar3, active compounds read low 0.989 | S. cerevisiae deletion strains, locus YPR163C, strain tif3, active compounds read low 0.991 | S. cerevisiae deletion strains, locus YPR167C, strain met16, active compounds read low 0.998 | S. cerevisiae deletion strains, strain wtn01, active compounds read low 1 | S. cerevisiae strains, strain wild type, active compounds read low 1.02
